{
  "source": "PubChem BioAssay AID2283125",
  "about": "(EPA ToxCast)",
  "note": "Results filed as inconclusive are left out. Activity calls are given as the source filed them. Rule for the calls: active = hit-call score of the fitted dose curve at least 0.9, where 1 is the maximum; inconclusive = response in the unintended direction; inactive = score below 0.9.",
  "data": [
    {"target": "Tyrosine-protein kinase ABL1 (Homo sapiens) (UniProt P00519)", "sequence (P00519 whole entry, looked up)": "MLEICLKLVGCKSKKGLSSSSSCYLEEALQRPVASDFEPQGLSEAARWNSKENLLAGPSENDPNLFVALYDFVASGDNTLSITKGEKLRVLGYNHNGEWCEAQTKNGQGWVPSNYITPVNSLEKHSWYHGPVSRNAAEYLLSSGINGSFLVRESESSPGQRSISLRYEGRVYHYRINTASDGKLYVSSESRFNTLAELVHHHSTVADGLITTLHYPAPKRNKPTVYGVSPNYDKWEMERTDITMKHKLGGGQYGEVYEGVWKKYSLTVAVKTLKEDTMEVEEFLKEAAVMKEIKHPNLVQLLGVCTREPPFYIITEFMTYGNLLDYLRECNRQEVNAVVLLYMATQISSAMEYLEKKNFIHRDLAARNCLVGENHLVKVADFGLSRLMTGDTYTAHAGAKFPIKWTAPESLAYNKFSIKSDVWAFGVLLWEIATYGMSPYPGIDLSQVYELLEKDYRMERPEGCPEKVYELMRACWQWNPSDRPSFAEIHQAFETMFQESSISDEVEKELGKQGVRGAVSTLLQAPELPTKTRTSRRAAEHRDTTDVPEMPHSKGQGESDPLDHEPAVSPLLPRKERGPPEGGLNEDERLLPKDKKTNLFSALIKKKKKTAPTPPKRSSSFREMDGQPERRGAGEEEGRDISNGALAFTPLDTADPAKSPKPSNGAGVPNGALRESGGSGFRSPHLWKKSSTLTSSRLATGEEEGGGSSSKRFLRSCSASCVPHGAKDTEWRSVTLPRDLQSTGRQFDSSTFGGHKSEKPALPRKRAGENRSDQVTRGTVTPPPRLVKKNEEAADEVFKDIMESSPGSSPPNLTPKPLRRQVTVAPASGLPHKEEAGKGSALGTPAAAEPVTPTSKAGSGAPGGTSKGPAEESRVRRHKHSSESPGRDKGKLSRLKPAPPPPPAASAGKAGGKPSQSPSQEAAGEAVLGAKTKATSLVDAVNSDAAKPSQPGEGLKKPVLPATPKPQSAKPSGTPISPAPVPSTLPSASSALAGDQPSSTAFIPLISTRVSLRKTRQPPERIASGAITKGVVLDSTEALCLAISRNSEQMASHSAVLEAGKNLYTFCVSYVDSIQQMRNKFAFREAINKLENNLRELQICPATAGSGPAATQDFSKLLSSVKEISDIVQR", "experiment": "NVS_ENZ_hAbl: NovaScreen (NVS) Enzymatic Assay for human ABL proto-oncogene 1, non-receptor tyrosine kinase", "description": "NVS_ENZ_hAbl is a biochemical, single-readout assay that uses extracted gene-proteins in a cell-free assay. Measurements were taken 1 hour after chemical dosing in a 96-well plate.NVS_ENZ_hAbl is one of one assay component(s) measured or calculated from the NVS_ENZ_hAbl assay. It is designed to make measurements of enzyme activity, a form of enzyme reporter, as detected with fluorescence intensity signals by Fluorescence and electrophoretic mobility shift technology.Data from the assay component NVS_ENZ_hAbl was analyzed into 1 assay endpoint. This assay endpoint, NVS_ENZ_hAbl, was analyzed in the positive analysis fitting direction relative to DMSO as the negative control and baseline of activity. Using a type of enzyme reporter, loss-of-signal activity can be used to understand changes in the enzymatic activity as they relate to the gene ABL1. Furthermore, this assay endpoint can be referred to as a primary readout, because this assay has produced multiple assay endpoints where this one serves a enzymatic activity function. To generalize the intended target to other relatable targets, this assay endpoint is annotated to the kinase intended target family, where the subfamily is non-receptor tyrosine kinase.\nBinding assays used specific radioligands (tritiated, iodinated) with non-radioactive competitive displacement ligands in agonist or antagonist protocols (as indicated) and various reference compounds and inhibitors to titrate specific binding to receptors and transporters. Most enzyme assays (CYPs, kinases, phosphatases, proteases, HDACs) used recombinant protein and specific substrates (fluorescence mostly, some colorimetric and radioactive) and inhibitors, followed by a biochemical separation of substrate and product. All assays for the biochemical HTS were initially run in duplicate at a single concentration (10 uM for CYP450 assays and 25 uM for all others). Assay-chemical combinations meeting a pre-defined threshold (e.g., 30% inhibition and other criteria defined below) were then run in singleton concentration-response format with maximum concentration of 20 uM for CYPs and 50 uM for all others. Each assay was run with positive and negative controls, and concurrent controls on every plate. The follow-up (secondary) screen tested active chemical-pairs in concentration series, as well as a few additional assays not tested in the primary screen, some selected negative inactives, and several cases re-run in the concentration series for confirmatory purposes.", "values": [
      {"smiles": "O=C(Nc1ccccc1)Nc1cnns1", "outcome": "inactive"},
      {"smiles": "O=C(Nc1ccccc1)Nc1ccnc(Cl)c1", "outcome": "inactive"},
      {"smiles": "O=C(O)C(F)(F)C(F)(F)C(F)(F)C(F)(F)C(F)(F)C(F)(F)C(F)(F)F", "outcome": "inactive"},
      {"smiles": "CCNc1nc(Cl)nc(NCC)n1", "outcome": "inactive"},
      {"smiles": "CCCCNC(=O)n1c(NC(=O)OC)nc2ccccc21", "outcome": "inactive"},
      {"smiles": "O=S(=O)(O)C(F)(F)C(F)(F)C(F)(F)C(F)(F)C(F)(F)C(F)(F)C(F)(F)C(F)(F)F", "outcome": "inactive"},
      {"smiles": "CCCC(=NOCC)C1=C(O)CC(CC(C)SCC)CC1=O", "note": "(stereo not drawn)", "outcome": "inactive"},
      {"smiles": "N#Cc1c(Cl)c(Cl)c(Cl)c(C#N)c1Cl", "outcome": "inactive"}
    ]}
  ]
}
